GLS inhibitor = qHTS for Inhibitors of Glutaminase (GLS). Glutaminase kidney isoform, mitochondrial (Homo sapiens), O94925. AID 624170, 2012. 0.21% of 410,000 active. GLS enzymatic activity, qHTS titration. Potency, µM (top dose mostly 45.5 µM), for the others: top-dose activity change, negative = inhibition, hits mostly inhibitors; note: % is set by controls: 0 for no effect and ±100 for the full control effect
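hKGA in 45 mM KH2PO4 pH 8.2, 0.02% Tween-20 with pin-transferred compounds; 1 mM L-glutamine (stock) plus glutamate oxidase/HRP/Amplex Red coupling added. Fluorescence read initially and after 30 min at RT.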
JMJD2A Tudor inh = qHTS Assay for Inhibitors of JMJD2A-Tudor Domain; Lysine-specific demethylase 4A (Homo sapiens), O75164; AlphaScreen JMJD2A-Tudor / H3K4me3 peptide binding; Potency, µM (doses to about 114 µM), for inactives: at the highest dose activity change, negative = inhibition, most hits filed as inhibitors; 4.4% of 390,000 active; AID 504339, 2011; note: % is set by controls: 0 for no effect and ±100 for the full control effect; nearly all actives have a fitted effect of over 50% in size
Target sequence (O75164 whole entry, looked up, the tested form may be a part): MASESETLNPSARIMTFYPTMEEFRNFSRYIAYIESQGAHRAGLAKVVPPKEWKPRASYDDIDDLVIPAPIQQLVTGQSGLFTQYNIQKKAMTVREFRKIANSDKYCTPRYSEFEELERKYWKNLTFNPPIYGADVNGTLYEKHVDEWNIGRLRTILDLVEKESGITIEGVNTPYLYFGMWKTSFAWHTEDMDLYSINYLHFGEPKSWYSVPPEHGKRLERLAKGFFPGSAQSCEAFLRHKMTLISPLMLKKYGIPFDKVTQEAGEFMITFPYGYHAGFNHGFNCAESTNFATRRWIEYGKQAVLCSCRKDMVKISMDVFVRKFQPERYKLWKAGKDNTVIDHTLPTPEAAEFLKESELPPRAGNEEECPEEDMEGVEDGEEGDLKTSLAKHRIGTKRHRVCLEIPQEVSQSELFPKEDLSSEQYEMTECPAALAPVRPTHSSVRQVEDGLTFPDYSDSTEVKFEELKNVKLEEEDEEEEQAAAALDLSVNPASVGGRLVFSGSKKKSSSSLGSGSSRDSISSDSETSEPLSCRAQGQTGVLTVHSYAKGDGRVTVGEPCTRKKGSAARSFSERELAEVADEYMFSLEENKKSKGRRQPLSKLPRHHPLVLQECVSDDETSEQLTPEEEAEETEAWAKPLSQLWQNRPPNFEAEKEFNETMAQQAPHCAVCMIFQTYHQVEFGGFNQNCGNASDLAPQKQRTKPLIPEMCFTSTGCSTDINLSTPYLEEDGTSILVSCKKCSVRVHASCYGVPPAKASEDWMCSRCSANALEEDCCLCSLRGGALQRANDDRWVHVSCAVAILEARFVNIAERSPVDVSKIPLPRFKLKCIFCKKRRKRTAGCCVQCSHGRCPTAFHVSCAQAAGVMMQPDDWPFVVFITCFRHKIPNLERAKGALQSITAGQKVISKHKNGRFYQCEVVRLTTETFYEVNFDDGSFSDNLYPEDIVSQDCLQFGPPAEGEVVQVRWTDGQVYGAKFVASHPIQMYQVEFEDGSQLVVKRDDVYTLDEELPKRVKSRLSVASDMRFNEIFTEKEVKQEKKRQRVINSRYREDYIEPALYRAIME
HP1b chromo inh = HTS for Inhibitors of HP1-beta Chromodomain Interactions with Methylated Histone Tails; Chromobox protein homolog 1 (Homo sapiens), P83916; AlphaScreen HP1-beta / biotin-H3K9me3 peptide binding; Potency, µM (highest dose often 114 µM), for inactives: at the highest dose activity change, negative = inhibition, actives largely listed as inhibitors; 0.56% of 390,000 active; AID 540317, 2011; note: nearly all actives have a fitted effect of over 70% in size
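Compound inhibition of the preformed complex between 50 nM HP1-beta and 50 nM biotinylated H3K9me3 peptide was read by AlphaScreen. Buffer was PBS pH 7.4 with 0.01% Tween-20. Incubations ran 30 min at room temperature, with 10 ug/mL donor/acceptor beads.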
BAZ2B inh = qHTS Assay for Inhibitors of BAZ2B; Bromodomain adjacent to zinc finger domain protein 2B (Homo sapiens), Q9UIF8; AlphaScreen BAZ2B-H3K14Ac peptide displacement; Potency, µM (highest dose often 114 µM), without a hit: at the top dose activity change, negative = inhibition, most hits filed as inhibitors; 4.4% of 360,000 active; note: % is set by controls: 0 for no effect and ±100 for the full control effect; nearly all actives have a fitted effect of over 60% in size
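Complex of BAZ2B and biotin-H3K14Ac (50 nM apiece) forms over 30 min at RT, then faces library compounds up to 110 uM for another 30 min; AlphaScreen beads added, 20 min dark incubation, luminescence read.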
G9a inh = qHTS Assay for Inhibitors of Histone Lysine Methyltransferase G9a; Histone-lysine N-methyltransferase EHMT2 (Homo sapiens), Q96KQ7; G9a H3K9 monomethylation, AlphaScreen, 2 h; Potency, µM (highest dose often 102 µM), for inactives: at the highest dose activity, negative = inhibition, most hits filed as inhibitors; 8.8% of 350,000 active; note: % is set by controls: 0 for no effect and ±100 for the full control effect; nearly all actives have a fitted effect of over 75% in size
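Using a bead-based AlphaScreen, monomethylated H3K9 product from 2 h room-temperature reactions (G9a 20 nM, peptide 500 nM, SAM 20 uM) was detected with 0.5 ug/mL rabbit anti-H3K9me1 antibody.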
An asterisk follows results filed as active; ? = inconclusive; . = no result shown; [ ] = remark or other dose. Rows were chosen to be rich in hits. Some 10% of all compounds tested hit in one or more screens of this group. Calls come from the whole dose curve; as a rule, active = well fitted curve in the direction sought with a large enough effect; inconclusive = small, poorly fitted or top-dose-only effect, or another doubt; inactive = no such curve, though single readings can be large; an effect the other way counts as inactive or inconclusive. Potency is the fitted concentration of half-maximal effect.

SMILES | GLS inhibitor | JMJD2A Tudor inh | HP1b chromo inh | BAZ2B inh | G9a inh
CCCCc1ccc(/C=C2\C(=O)c3ccccc3C(O)=C2C(=O)OCC)cc1 | . | . | . | 22.4µM* | 6.31µM*
CCCCC1CN2CCc3c([nH]c4ccccc34)C2(C)C1 (configuration not stated) | 0.6% | 0.7%[57.1 µM] | 19.6% | ? | 79.4µM*
O=c1[nH]c(N/N=C\c2ccc(F)cc2)nc2ccccc12 | 0.0% | -10.5% | 26.8% | -25.2% | ?
Cc1ccc(SCCCn2cncn2)cc1 | 11.8% | 44.7µM* | -14.4% | ? | -46.9%[12.7 µM]
Cc1ccc(NC(=S)c2nc3ccccc3s2)cc1 | 9.1% | ? | ? | 8.91µM* | 22.4µM*
C/C(=N/O)c1ccccn1 | 22.8% | ? | 20.1% | 10µM* | -3.4%
COc1ccc(N=NC2=C(O)CC(C)(C)CC2=O)c(OC)c1 | 84.9% | -33.6% | -19.3% | ? | 28.2µM*
COc1ccccc1-c1nn2c(C3COc4ccccc4O3)nnc2s1 (configuration not stated) | . | -35.8% | -38.3% | -22.8% | 3.55µM*
O=C1c2ccccc2C(=O)N1CCCCNc1ccccc1 | 5.1% | -30.8% | -16.2% | . | .
CCOC(=O)CSC1=NC(=O)/C(=C\c2ccc(OC(C)=O)cc2)S1 | -6.3% | -24.4% | 8.6% | -33.9% | 39.8µM*
COc1ccc(CCNC(=O)c2ccc(Cn3c(=O)c4ccccc4n(CC(=O)C(C)(C)C)c3=O)cc2)cc1OC | -3.3% | -9.2% | 34.6% | 0.3% | -24.3%[59 µM]
Cn1c(=O)oc2cc(S(=O)(=O)NCc3ccccn3)ccc21 | 0.7% | -13.4% | 13.3% | -38.8% | 12.6µM*
Cc1ncn(-c2ccccc2)c1-c1ccccc1 | 1.6% | ? | -4.5% | 50.1µM* | 20.5%[2.33 µM]
Cc1cc(C(=O)CCl)c(C)n1CCc1ccc(F)cc1 | 6.3% | -0.3% | 31.0% | -23.8% | -8.1%
O=C(O)Cn1cc(/C=N/NC(=O)c2cc3cc(Br)ccc3o2)c2ccccc21 | -2.3% | 6.9% | 43.0% | 50.1µM* | -35.1%
Nc1c(C(=O)Nc2ccccc2F)sc2nc3c(cc12)CCCCCC3 | -9.9% | -19.0% | 30.1% | 3.8% | -3.5%[59 µM]
CC1CCCC2(C1)NC(=S)c1c(sc3c1CCCC3)N2 (configuration not stated) | -3.1% | 79.4µM* | ? | ? | 8.91µM*
Cc1ccc(-c2c(NC(=O)c3ccco3)oc3ccccc3c2=O)cc1 | -6.9% | -9.5% | 74.6% | -17.0% | 30.8%
N#Cc1c(-c2ccccc2)cc(-c2ccccc2)nc1SCC(=O)NCC(=O)O | ? | -11.7% | -9.6% | -15.0% | 44.7µM*
C/C(=N\NC(=O)CSc1nc2ccccc2o1)c1ccc(O)cc1 | ? | -14.8% | 19.3% | -19.2% | 15.8µM*
CCOC(=O)c1[nH]c(C)c(C(=O)NCc2ccc(F)cc2)c1C | -2.4% | -27.2% | -7.4% | ? | -37.1%[59 µM]
O=C(Nc1ccc(N2CCOCC2)c(Cl)c1)c1ccc(Br)o1 | 4.3% | -12.0% | 11.3% | -0.2% | -50.3%[12.7 µM]
COC(=O)c1ccc2c(=O)n(-c3ccc(OC)cc3)c(=S)[nH]c2c1 | -25.7% | -1.5% | 43.5% | -6.3% | 24.7%
O=c1[nH]cc(-c2ccccc2)c(=O)[nH]1 | 2.1% | -4.2% | 34.9% | -5.9% | -1.1%
O=[N+]([O-])c1cccn2cc(-c3ccc(Br)cc3)nc12 | 6.4% | ? | -10.9% | ? | ?
SMILES | GLS inhibitor | JMJD2A Tudor inh | HP1b chromo inh | BAZ2B inh | G9a inh
OC1CCN(Cc2cccc3ccccc23)CC1 | -1.4% | 79.4µM* | ? | 50.1µM* | ?
CCn1c(O)c(C=Nc2ccccc2)n(-c2ccccc2)c1=S | -14.4% | 10.7%[11.4 µM] | 0.5% | 12.0% | 7.94µM*
CC(=O)Oc1ccc2nonc2c1OC(C)=O | . | ? | 20µM* | . | .
CC(=O)C(C(C)=O)C(NC(=O)c1cccnc1)(C(F)(F)F)C(F)(F)F | ? | 3.55µM* | 20.0% | -24.4% | -15.6%[59 µM]
O=C(Nc1nnc(S(=O)(=O)N2CCOCC2)s1)c1ccc(F)cc1 | 4.8% | -13.4% | 19.1% | 4.5% | -15.7%
COc1ccc(C(=O)O)cc1NC(=S)NC(=O)CSc1ccc(Cl)cc1 | -3.6% | -13.6% | 8.9% | -25.2% | -44.2%
O=c1cccccc1NCc1ccccc1 | . | 4.2% | 31.0% | 11.6% | 10µM*
CCOc1ccccc1NS(=O)(=O)c1cccc2nsnc12 | 8.5% | -22.6% | 2.6% | -36.0% | ?
CCS(=O)(=O)Nc1ccc(C2=NN(C(=O)c3ccco3)C(c3ccco3)C2)cc1 (configuration not stated) | 5.1% | -14.4% | 9.8% | -38.7% | ?
CCN(C(=O)CN1CCOCC1)C1(C)C(=O)c2ccccc2C1=O | 0.3% | 3.0% | 47.4% | -31.7% | -11.5%[59 µM]
Cc1cc(C)n2ncc(C(=O)O)c2n1 | -11.0% | ? | 22.8% | ? | 7.5%[12.7 µM]
N=C1/C(=C\c2coc3ccc(O)cc3c2=O)C(=O)N=C2SC=CN12 | -13.6% | -35.2% | -17.9% | ? | .
COc1ccc(C(C)NC(=O)c2ccncc2)cc1 (configuration not stated) | 3.8% | -7.5% | 51.8% | 5.8% | 4.9%
COc1ccc(S(=O)(=O)NCc2ccncc2)cc1NC(=O)c1ccccc1C | 0.8% | -23.5% | 2.8% | 12.4% | 8.91µM*
Cc1ccc(O)c(N/C=C/C(=O)c2ccc(F)cc2)c1 | 20.0% | -13.7% | 47.9% | -4.0% | 35.5µM*
Cc1cc(C)cc(-n2c(C)cc(/C=N\NC(=O)COc3cccc4cccnc34)c2C)c1 | 2.1% | ? | 1.8% | ? | 44.7µM*
O=C(O)CC12CC3CC(C1)CC(n1ncc(NCC4CCCO4)c(Cl)c1=O)(C3)C2 (configuration not stated) | 1.8% | -17.1% | 28.2% | -13.4% | 56.2µM*
